This note sets out measurements from PubChem BioAssay (EPA / NIEHS).

Test [1] in a line: ATG_GLI_CIS: Attagene CIS-FACTORIAL HepG2 Assay for human Zinc Finger Protein GLI1 (AID 2282945). The following applies: HepG2, Attagene cis-factorial reporter mRNA, GLI element; actives raise or lower the signal. A digest of the protocol: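 HepG2 cells transiently transfected with cis-promoter multiplexed reporter units report endogenous transcription factor activity. After 24 h chemical exposure, reporter mRNA was quantified by RT-PCR, 6-FAM labelling, HpaI digestion and capillary electrophoresis, with bidirectional fitting against DMSO.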

Test [2] deals with Bile acid receptor (Homo sapiens) (UniProt Q96RI1). In words: ATG_IR1_CIS: Attagene CIS-FACTORIAL HepG2 Assay for human Nuclear Receptor Subfamily 1 Group H Member 4 (NR1H4), IR1 submotif (AID 2282946). The following applies: IR1 reporter transcription, actives raise or lower the signal. A digest of the protocol:
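Readout: reporter transcript levels by RT-PCR with fluorescent capillary electrophoresis, from HepG2 cells transiently transfected with multiplexed cis-regulated reporters and dosed 24 h. Gain- or loss-of-signal fitted versus DMSO negative control.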

Test [3] can be described thus: ATG_GRE_CIS: Attagene CIS-FACTORIAL HepG2 Assay for human Glucocorticoid Response Elements (GRE) (AID 2282947). The following applies: HepG2 GRE cis-reporter, Attagene multiplex mRNA; actives raise or lower the signal. A digest of the protocol:
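Cells (HepG2) bearing transfected cis-promoter reporter transcription units were treated with chemical for 24 hours. Reporter mRNA was measured via RT-PCR with capillary electrophoresis, and activity was fitted in both directions relative to DMSO.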

A short description of test [4]: ATG_ISRE_CIS: Attagene CIS-FACTORIAL HepG2 Assay for human Interferon Regulatory Factor 1 (IRF1) binding to an Interferon-Stimulated Response Element (ISRE) (AID 2282948). The following applies: HepG2 ISRE cis-reporter (Attagene), mRNA transcription readout; actives raise or lower the signal. A digest of the protocol:
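Read-out: fluorescent RT-PCR products resolved by capillary electrophoresis, reporting endogenous transcription factor activity via ISRE-driven reporter mRNA in transfected HepG2 cells dosed for 24 h; gain or loss fitted relative to DMSO.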

A short description of test [5]: ATG_M_32_CIS: Attagene CIS-FACTORIAL HepG2 Assay for M32 Transcription Factor (Internal Marker) (AID 2282949).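 Also: background control marker of the multiplexed CIS panel rather than a real target.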 The note with it: HepG2 Attagene cis-factorial M32 reporter, mRNA; actives raise or lower the signal. The method, boiled down:
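HepG2 transfectants (cis-regulated reporter transcription units) dosed 24 h. Reporter mRNA by RT-PCR plus CE, analysed as gain or loss relative to DMSO.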

A short description of test [6]: ATG_M_06_CIS: Attagene CIS-FACTORIAL HepG2 Assay for M06 Transcription Factor (Internal Marker) (AID 2282950). The following applies: HepG2 Attagene CIS-FACTORIAL M06 internal marker reporter; actives raise or lower the signal. The method, boiled down: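 Cells (HepG2, transiently carrying cis-driven reporter units) receive chemical for 24 h before RNA isolation. Reporter cDNA is PCR-amplified, FAM-labelled by primer extension, HpaI-digested and sized on a capillary analyser.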

Test [7] deals with Hypoxia-inducible factor 1-alpha (Homo sapiens) (UniProt Q16665). In words: ATG_HIF1a_CIS: Attagene CIS-FACTORIAL HepG2 Assay for human Hypoxia Inducible Factor 1 (HIF1A) (AID 2282951). The following applies: HepG2 Attagene cis-factorial HIF1a reporter transcription; actives raise or lower the signal. The method, boiled down: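 After 24 h chemical exposure of reporter-transfected HepG2 cells, reporter cDNA was PCR-amplified, labelled by 6-FAM primer extension (2 min 95 C, 20 s 68 C, 10 min 72 C), HpaI-cut (2 h, 37 C) and analysed by CE.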
Sequence of Hypoxia-inducible factor 1-alpha (Homo sapiens) (Q16665 whole entry, looked up): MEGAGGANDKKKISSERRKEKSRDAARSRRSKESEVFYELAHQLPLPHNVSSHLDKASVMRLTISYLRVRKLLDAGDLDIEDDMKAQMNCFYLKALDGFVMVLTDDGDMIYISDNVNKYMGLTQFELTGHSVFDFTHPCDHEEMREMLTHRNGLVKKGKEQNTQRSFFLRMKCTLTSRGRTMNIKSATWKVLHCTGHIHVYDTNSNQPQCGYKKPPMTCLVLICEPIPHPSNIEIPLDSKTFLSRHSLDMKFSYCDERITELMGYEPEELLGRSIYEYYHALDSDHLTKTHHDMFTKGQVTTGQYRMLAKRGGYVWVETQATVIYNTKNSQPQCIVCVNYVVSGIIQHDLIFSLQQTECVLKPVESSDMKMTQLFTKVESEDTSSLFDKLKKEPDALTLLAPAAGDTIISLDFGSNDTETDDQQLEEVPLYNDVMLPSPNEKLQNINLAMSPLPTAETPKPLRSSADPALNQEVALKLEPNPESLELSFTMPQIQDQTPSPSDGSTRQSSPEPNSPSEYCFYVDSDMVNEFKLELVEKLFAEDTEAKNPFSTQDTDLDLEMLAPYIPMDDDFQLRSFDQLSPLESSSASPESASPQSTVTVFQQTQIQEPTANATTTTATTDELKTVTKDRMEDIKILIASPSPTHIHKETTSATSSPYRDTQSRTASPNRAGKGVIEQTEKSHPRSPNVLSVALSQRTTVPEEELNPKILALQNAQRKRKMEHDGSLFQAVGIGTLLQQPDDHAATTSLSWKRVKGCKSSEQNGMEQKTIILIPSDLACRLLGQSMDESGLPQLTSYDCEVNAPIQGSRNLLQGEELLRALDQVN

Test [8] has as its target Hepatocyte nuclear factor 6 (Homo sapiens) (UniProt Q9UBC0). Kind of test: ATG_HNF6_CIS: Attagene CIS-FACTORIAL HepG2 Assay for human Hepatocyte Nuclear Factor 6 (HNF6) (AID 2282952). The note with it: HepG2 Attagene cis-factorial HNF6 reporter transcription; actives raise or lower the signal. The method, boiled down: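 First, HepG2 cells were transfected with the multiplexed cis reporter library and dosed with chemical for 24 h. Next, RNA was reverse-transcribed, PCR-amplified and fluorescently labelled. Finally, HpaI-digested fragments were read by capillary electrophoresis.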

For test [9], the target named is Heat shock factor protein 1 (Homo sapiens) (UniProt Q00613). In words: ATG_HSE_CIS: Attagene CIS-FACTORIAL HepG2 Assay for human Heat Shock Transcription Factor 1 (HSE) (AID 2282953). The following applies: HepG2 HSE cis-reporter, Attagene RNA transcription; actives raise or lower the signal. A digest of the protocol: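 Liver-derived HepG2 cells carry transiently introduced multiple reporter units governed by cis promoters. Reporter RNA measured 24 h post-dose through reverse transcription, PCR amplification, fluorescent labelling and capillary electrophoresis, normalised to DMSO.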
Sequence of Heat shock factor protein 1 (Homo sapiens) (Q00613 whole entry, looked up): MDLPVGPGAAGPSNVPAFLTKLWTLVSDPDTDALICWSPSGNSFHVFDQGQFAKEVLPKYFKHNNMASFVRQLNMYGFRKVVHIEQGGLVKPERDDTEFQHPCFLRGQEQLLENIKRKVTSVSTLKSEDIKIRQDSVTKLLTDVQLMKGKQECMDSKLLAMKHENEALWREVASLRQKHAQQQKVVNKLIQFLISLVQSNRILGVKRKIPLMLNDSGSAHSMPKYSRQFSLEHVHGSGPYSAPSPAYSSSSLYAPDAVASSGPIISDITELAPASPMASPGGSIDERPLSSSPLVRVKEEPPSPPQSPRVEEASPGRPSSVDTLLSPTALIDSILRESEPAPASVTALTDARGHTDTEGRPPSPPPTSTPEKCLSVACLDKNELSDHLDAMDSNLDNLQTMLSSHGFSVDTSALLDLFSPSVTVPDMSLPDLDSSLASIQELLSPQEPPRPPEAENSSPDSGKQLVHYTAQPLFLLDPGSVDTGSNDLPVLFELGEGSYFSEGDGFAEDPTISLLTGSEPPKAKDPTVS

The nature of test [10]: ATG_MRE_CIS: Attagene CIS-FACTORIAL HepG2 Assay for human Metal Responsive Element (MRE) (AID 2282954). The following applies: HepG2 MRE cis-reporter transcription, Attagene multiplex; actives raise or lower the signal. The method, boiled down:
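Cells were transfected with cis-promoter reporter transcription units, then dosed for 24 h. RNA was reverse-transcribed, amplified, fluorescently labelled and resolved by capillary electrophoresis, and activity was fitted in both directions relative to DMSO.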

As usually defined, the AC50 is the midpoint of the concentration-response curve, whichever way the signal moves.

Where “and” joins values, the source holds several entries; their conditions need not be identical. Identical values can stand only once. Some structures have more than one record in an assay (separate samples or runs), and their calls can disagree. Calls of active or inactive are those of the source. The calls were made as follows: active = hit-call score of the fitted dose curve at least 0.9, where 1 is the maximum; inactive = score below 0.9.

Sequence of Bile acid receptor (Homo sapiens) (Q96RI1 whole entry, looked up): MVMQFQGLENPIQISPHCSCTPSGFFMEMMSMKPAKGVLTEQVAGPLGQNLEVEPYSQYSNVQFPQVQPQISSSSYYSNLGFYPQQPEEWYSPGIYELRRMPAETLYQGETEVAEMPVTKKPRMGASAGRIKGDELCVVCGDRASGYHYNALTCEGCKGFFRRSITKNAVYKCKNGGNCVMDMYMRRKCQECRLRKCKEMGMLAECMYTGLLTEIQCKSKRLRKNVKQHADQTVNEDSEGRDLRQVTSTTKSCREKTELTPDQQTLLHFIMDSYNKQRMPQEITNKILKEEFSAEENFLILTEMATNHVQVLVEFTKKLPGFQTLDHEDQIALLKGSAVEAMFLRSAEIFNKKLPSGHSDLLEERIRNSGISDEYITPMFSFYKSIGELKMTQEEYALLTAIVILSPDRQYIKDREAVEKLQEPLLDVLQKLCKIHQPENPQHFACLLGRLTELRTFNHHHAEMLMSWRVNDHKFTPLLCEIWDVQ
Sequence of Hepatocyte nuclear factor 6 (Homo sapiens) (Q9UBC0 whole entry, looked up, the tested form may be a part): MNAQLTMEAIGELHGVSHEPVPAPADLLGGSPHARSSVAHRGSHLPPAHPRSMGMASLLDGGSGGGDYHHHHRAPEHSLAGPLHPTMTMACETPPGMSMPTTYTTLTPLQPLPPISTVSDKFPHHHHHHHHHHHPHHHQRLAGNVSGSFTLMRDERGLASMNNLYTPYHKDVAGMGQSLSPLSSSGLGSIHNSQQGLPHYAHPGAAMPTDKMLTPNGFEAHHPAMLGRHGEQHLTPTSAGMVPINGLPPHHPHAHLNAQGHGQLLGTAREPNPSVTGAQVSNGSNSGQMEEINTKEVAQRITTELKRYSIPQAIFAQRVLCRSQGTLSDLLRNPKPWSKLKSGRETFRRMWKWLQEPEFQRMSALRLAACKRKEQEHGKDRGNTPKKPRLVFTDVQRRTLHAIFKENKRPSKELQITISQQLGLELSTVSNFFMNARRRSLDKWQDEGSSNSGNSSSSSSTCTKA

Consider `FC1CC(F)(F)C(F)(F)C1(F)F` (stereo not given), for which the outcome in test [1], in test [2], in test [3], in [4], in [5] and in [6] was inactive. In addition, the outcome in test [7] and in [8] was inactive.
For `O=C(O)C=C(C(F)(F)F)C(F)(F)F`, the outcome in test [1], in test [2], in [3], in test [4], in test [5] and in test [6] was inactive. Further, the compound was classed as inactive in [7], in [8], in [9] and in test [10].
Consider `Cc1cccc(N(C)C)c1`, for which the compound was classed as inactive in test [1], in test [2], in test [3], in test [4], in [5] and in test [6]. Besides, the call in test [7], in test [8], in test [9] and in [10] was inactive.
Regarding `CCCCNc1ccccc1`, the call in test [1], in [2], in test [3], in [4], in test [5] and in [6] was inactive. Also, the compound was classed as inactive in [7], in test [8], in test [9] and in test [10].
As to `FC(F)(F)C(F)(F)C(F)(F)CI`, the outcome in test [1], in [2], in test [3], in test [4], in test [5] and in test [6] was inactive. Besides, the outcome in test [7], in test [8] and in [9] was inactive.
On to `FC(F)(F)C(F)(F)C(F)(F)N(C(F)(F)C(F)(F)C(F)(F)F)C(F)(F)C(F)(F)C(F)(F)F`, for which the result in test [1], in test [2], in test [3], in [4], in test [5] and in test [6] was inactive. For the same compound, the compound was classed as inactive in test [7] and in test [8].
For `Nc1ccc([N+](=O)[O-])cc1O`, the outcome in test [1], in test [2], in test [3], in test [4], in test [5] and in test [6] was inactive. The compound was classed as inactive in test [8], in test [9] and in [10]. For the same compound, the concentration at half-maximal activity (AC50) in test [7] was 31 µM (active).
`c1ccc(B(c2ccccc2)c2ccccc2)cc1`: the compound was called inactive in [1], in test [2], in test [3], in [4], in test [5] and in test [6]. The compound was classed as inactive in test [8] and in test [9]. For the same compound, in test [7], the AC50 was 58.4 µM (active).
As to `O=S(=O)(OCC(F)F)C(F)(F)F`, the result in [1], in [2], in test [3], in test [4], in test [5] and in test [6] was inactive. In addition, the compound was called inactive in test [7], in test [8] and in test [9].
As for `CCCCCCC(C)OC(=O)CCCCC(=O)OC(C)CCCCCC` (stereo not given), the call in test [1], in test [2], in [3], in test [4], in test [5] and in [6] was inactive. Further, the outcome in [7], in [8], in [9] and in test [10] was inactive.
For `O=C(C=Cc1ccccc1)OCC=Cc1ccccc1`, the compound was called inactive in test [1], in test [2], in test [3], in test [4], in test [5] and in [6]. The result in test [7], in test [8], in [9] and in test [10] was inactive.
With `NC(=O)C(F)(F)C(F)(F)C(F)(F)C(F)(F)F`, the compound was called inactive in test [1], in test [2], in test [3], in [4], in [5] and in test [6]. The call in [7] and in [8] was inactive.
As to `COC(=O)CCC(F)(F)C(F)(F)C(F)(F)C(F)(F)F`, the compound was called inactive in test [1], in test [2], in test [3], in test [4], in test [5] and in [6]. Moreover, the result in test [7], in test [8], in test [9] and in test [10] was inactive.
With `OCC(F)(F)C(F)(F)C(F)(F)F`, the compound was classed as inactive in test [1], in test [2], in [3], in [4], in test [5] and in test [6]. Also, the outcome in test [7], in [8] and in [9] was inactive.
In the case of `O=C(O)C(F)(OC(F)(F)C(F)(OC(F)(F)C(F)(F)C(F)(F)F)C(F)(F)F)C(F)(F)F` (stereo not given), the compound was called inactive in [1], in test [2], in [3], in test [4], in test [5] and in [6]. Also, the compound was classed as inactive in test [7], in test [8] and in [9].
For `C(=C(c1ccccc1)c1ccccc1)c1ccccc1`, the result in test [1], in [2], in test [3], in test [4], in [5] and in [6] was inactive. The call in test [7], in test [8], in test [9] and in [10] was inactive.
In the case of `CCCCCCOC(=O)c1ccccc1`, the compound was classed as inactive in test [1], in [2], in test [3], in test [4], in [5] and in [6]. For the same compound, the compound was classed as inactive in test [7], in test [8], in test [9] and in [10].
For the compound `O=C(O)C(F)(F)C(F)(F)C(F)(F)F`, the call in test [1], in test [2], in [3], in test [4], in test [5] and in test [6] was inactive. Further, the call in test [7] and in test [8] was inactive.
On to `O=C(O)C(F)(F)C(F)(F)C(F)(F)C(F)(F)C(F)(F)C(F)(F)C(F)(F)C(F)(F)Cl`, for which the call in [1], in [2], in test [3], in [5], in test [6] and in test [8] was inactive. The half-maximal activity concentration (AC50) in test [4] is 32.1 µM (active) and 50 µM (active); in test [7] it was 50 µM (active); in test [9] it was 75.8 µM (active) and 82.1 µM (active).
Turning to `C=C(C)C(=O)OCCC(F)(F)C(F)(F)C(F)(F)C(F)(F)C(F)(C(F)(F)F)C(F)(F)F`, the result in test [1], in test [2], in test [3], in [4], in [5] and in [6] was inactive. Moreover, the compound was called inactive in test [7] and in test [8].
As for `OCCCC(F)(F)C(F)(F)C(F)(F)C(F)(F)C(F)(F)C(F)(F)C(F)(F)F`, the result in [1], in test [2], in [3], in [4], in test [5] and in test [6] was inactive. Also, the outcome in test [7], in test [8] and in test [10] was inactive. Further, the AC50 was 96.3 µM (active) in [3]; 233 µM (active) in test [5]; 197 µM (active) in test [7]; 83 µM (active) in test [8]; 50 µM (active) in test [10].
`FC(F)(F)C(F)(F)CNCC(F)(F)C(F)(F)F`: the compound was called inactive in test [1], in [2], in test [3], in test [4], in test [5] and in test [6]. Also, the outcome in test [7] and in test [8] was inactive.
As for `O=C(O)C(F)(F)C(F)(F)C(F)(F)C(F)(F)C(F)(F)C(F)(F)C(F)(F)C(F)(F)C(F)(F)C(F)F`, the compound was classed as inactive in test [1], in test [2], in [3], in test [5], in test [6] and in test [7]. In addition, the result in test [8] and in [9] was inactive. The concentration at half-maximal activity (AC50) is 27.1 µM (active) in [4] and 25.3 µM (active) in test [10].
Turning to `CCCCCCCOC(=O)c1ccccc1C(=O)OCCCCCCC`, the outcome in [1], in test [2], in [3], in [4], in [5] and in [6] was inactive. The call in test [7], in [8] and in [9] was inactive.
